From PubChem BioAssay
GSTO1 inh: GSTO1 inhibition, counter-screen for RBBP9 inhibitors | P78417 | inhibition, % at 5.96 µM | recombinant GSTO1, activity-based probe fluorescence polarization | actives 1.1% (n = 300,000);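 active means inhibition above the campaign mean inhibition plus 3 SD, cut at about 35% in these data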;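 further: 0% = GSTO1-1 with DMSO and 100% = wells lacking GSTO1-1 enzyme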
LYPLA1 counter: LYPLA1 (human) inhibition in PME1 counter-screen; actives 0.16% (n = 320,000); recombinant LYPLA1, FP-Rh probe fluorescence polarization; inhibition, % at 5.9 µM; AID 2174;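 active means inhibition above the mean of all tested compounds plus 3 SD, set per campaign, cut at about 14% in these data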;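 further: inhibitors block serine hydrolase probe labeling of LYPLA1 so polarization falls; 0% = enzyme with DMSO and 100% = wells lacking LYPLA1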
PAD4 inh: inhibitors of human PAD4 | Q9UM07 | recombinant PAD4, RCA probe fluorescence polarization | inhibition, % at 6.36 µM | actives 0.41% (n = 330,000) | AID 485272;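 active means percent inhibition above a cutoff equal to the mean of all tested compounds plus 3 SD, cut at about 15% in these data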;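 further: 0% = PAD4 with RCA probe and DMSO and 100% = probe without PAD4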
Fam108B counter: counter-screen for RBBP9 inhibitors: inhibitors of mouse Fam108B; recombinant Fam108B, FP-Rh probe fluorescence polarization; AID 1947; actives 0.33% (n = 300,000); inhibition, % at 9.51 µM;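 active means inhibition above the screen mean inhibition plus 3 SD, computed separately per campaign, cut at about 18% in these data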;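 further: inhibitors lower polarization as less probe binds the enzyme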
PME-1 primary: blocks human protein phosphatase methylesterase 1; Q9Y570; actives 0.53% (n = 320,000); inhibition, % at 5.9 µM; recombinant PME-1, FP-Rh probe fluorescence polarization;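 active means inhibition above the campaign mean of all compounds plus 3 SD, cut at about 26% in these data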;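 further: competitive labeling of PME-1 active site by serine hydrolase directed probe; 0% = PME-1 with DMSO and 100% = wells lacking PME-1 enzyme; inhibitors block probe labeling so polarization falls and inhibition rises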
Target sequence (Q9Y570 whole entry, looked up): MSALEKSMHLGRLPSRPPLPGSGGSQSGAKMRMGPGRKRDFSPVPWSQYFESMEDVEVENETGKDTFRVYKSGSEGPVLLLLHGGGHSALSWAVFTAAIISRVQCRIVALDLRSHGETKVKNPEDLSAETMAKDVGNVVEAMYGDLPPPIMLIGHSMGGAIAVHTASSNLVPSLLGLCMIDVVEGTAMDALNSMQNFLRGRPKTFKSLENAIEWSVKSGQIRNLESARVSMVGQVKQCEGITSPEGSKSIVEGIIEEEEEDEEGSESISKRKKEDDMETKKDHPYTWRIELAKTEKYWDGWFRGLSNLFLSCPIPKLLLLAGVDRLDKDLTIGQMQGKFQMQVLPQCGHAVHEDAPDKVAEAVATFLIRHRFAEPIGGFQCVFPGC
LYPLA2 inh: LYPLA2 (human) inhibition in PME1 counter-screen. O95372. recombinant LYPLA2, FP-Rh probe fluorescence polarization. inhibition, % at 5.9 µM. actives 0.38% (n = 320,000). AID 2177;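 active means inhibition above the screen-wide mean plus 3 SD, limit set per campaign, cut at about 26% in these data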;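 further: 0% = LYPLA2 with DMSO and 100% = wells lacking LYPLA2 enzyme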
Target sequence (O95372 whole entry, looked up): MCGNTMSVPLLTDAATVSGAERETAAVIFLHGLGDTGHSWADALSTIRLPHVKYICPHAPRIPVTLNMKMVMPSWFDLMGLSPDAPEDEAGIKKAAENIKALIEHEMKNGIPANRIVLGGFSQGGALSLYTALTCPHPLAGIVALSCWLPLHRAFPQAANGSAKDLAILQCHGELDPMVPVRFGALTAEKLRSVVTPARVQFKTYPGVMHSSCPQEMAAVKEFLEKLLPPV
An asterisk follows results filed as active; . = no result given. In the library only some 1.7% were active in any assay of this set; here they are far more common.

SMILES	GSTO1 inh	LYPLA1 counter	PAD4 inh	Fam108B counter	PME-1 primary	LYPLA2 inh
COCCN=c1scc(-c2cc(OC)c(OC)c(OC)c2)n1/N=C/c1c(C)[nH]c2ccccc12	-1.6	-8.5	-7.5	3.6	26.9*	-0.9
CCn1cc(C(=O)NCCCN2CC(C)CC(C)C2)c(=O)c2cc(S(=O)(=O)N(C)C3CCCCC3)ccc21 (centres undefined)	1.0	-4.5	0.8	-9.5	33.3*	1.1
CCc1cc(S(N)(=O)=O)cc(CC)c1NC(C)=O	6.1	-0.8	-1.6	-5.0	-2.8	-3.5
Cc1cc2cc(CNS(=O)(=O)c3ccc4ccccc4c3)ccc2n1C	-2.1	2.7	1.7	-2.2	7.2	-1.5
COC(=O)c1ccc(C2Nc3cccc4cccc(c34)N2)cc1	25.7	-4.9	-10.6	4.2	52.3*	-2.6
COc1cc(N/N=C(\C)c2ccc(O)c(C)c2)nc(-c2ccccc2)n1	-1.8	-9.4	-4.8	4.0	30.2*	-6.7
COc1ccccc1/C=N/NC(=O)c1[nH]c(C)c(C(=O)N/N=C/c2ccccc2OC)c1C	-3.6	-19.1	-1.6	-3.7	-22.5	-32.5
Cn1c(=O)oc2cc(S(=O)(=O)NC3CCN(Cc4ccccc4)CC3)ccc21	37.1*	-2.3	-3.2	-2.2	-7.9	0.2
CSc1ccccc1NC(=O)C1CCN(S(C)(=O)=O)CC1	35.3*	0.0	-2.1	-1.7	0.6	2.8
COCCn1c(C)cc(C(=O)COC(=O)c2ccc(Cl)c(S(N)(=O)=O)c2)c1C	-7.1	3.0	1.3	25.1*	-3.7	1.5
CCn1cc(C(=O)NCCCN2CCC(C)CC2)c(=O)c2cc(S(=O)(=O)N(C)C3CCCCC3)ccc21	0.3	5.1	-8.5	-3.3	38.0*	2.0
O=C(NCC(=O)N(c1ccc(F)cc1)C(C(=O)NC1CCCCC1)c1cccnc1)c1ccco1 (centres undefined)	-2.3	3.8	-1.7	3.3	-1.7	5.8
CCOC(=O)Cc1nnc(NC(=O)CSc2nnc3c4ccccc4n(C)c3n2)s1	35.2*	-6.5	-2.2	-8.5	-4.7	-11.7
CCOc1ccccc1/C=C(\C#N)C(=O)Nc1cccc(C(=O)O)c1	-8.6	1.9	-6.8	0.2	142.3*	-0.7
NC1=CC(=O)c2cccc3cccc1c23	24.4	6.1	14.9*	13.3	16.6	14.2
CC(c1ccncn1)N(C)C(=O)c1ccc2oc(Cc3ccccc3)nc2c1 (centres undefined)	-7.4	-3.7	-5.2	-5.2	5.5	-5.9
Cc1[nH]n(-c2ccccc2)c(=O)c1C(c1ccccc1C(=O)O)c1c(C)[nH]n(-c2ccccc2)c1=O	3.5	2.9	-3.5	-4.8	-1.0	2.4
COc1cc(/C=N/NC(=S)Nc2cccc(S(=O)(=O)N(C)C)c2)cc(OC)c1O	7.4	-2.1	-5.2	3.6	29.2*	5.5
O=S(=O)(O)c1cccc2cccc(Nc3ccccc3)c12	38.3*	-3.0	2.3	8.1	9.4	0.7
CCN1CC=C2C(C#N)=C(N)C(C#N)(C#N)C(c3cc(Cl)ccc3Cl)C2C1 (centres undefined)	1.5	6.1	22.3*	3.5	7.2	3.8
COc1cc(C2Nc3cccc4cccc(c34)N2)cc(OC)c1O	24.8	-14.5	1.9	40.5*	48.4*	9.7
CCOC(=O)N1CCC(Nc2c(NCCCN(CC)c3cccc(C)c3)c(=O)c2=O)CC1	4.0	3.1	3.7	1.2	4.6	3.2
Cc1ccccc1CS(=O)(=O)Cc1ccc(C(=O)NCCCN2CCCC2=O)o1	2.4	1.0	2.0	0.4	1.1	-3.1
Cc1ccc(N2CC(C(=O)N3CCCCC3)CC2=O)cc1C (centres undefined)	2.5	-1.9	4.0	4.6	1.4	-2.5
CSc1ccc(C2NC(=O)c3ccccc3N2)cc1 (centres undefined)	-2.5	0.4	-2.4	-0.9	5.7	6.0
SMILES	GSTO1 inh	LYPLA1 counter	PAD4 inh	Fam108B counter	PME-1 primary	LYPLA2 inh
CCOC(=O)C(C)(C)N(Cc1ccc(C)cc1)S(=O)(=O)c1ccc(Cl)c([N+](=O)[O-])c1	61.8*	-3.0	6.4	-1.9	-4.8	1.7
O=C(CSc1nc2ccccc2c(=O)n1NC(=O)Cc1ccccc1)NCc1ccccc1Cl	-1.4	-4.2	-1.4	-1.1	-4.4	-8.5
CCCCNC1=CC(=O)C(=O)c2ccccc21	47.7*	0.9	-1.1	2.9	2.7	8.0
COC(=O)N1C(=O)[C@](CC(C)C)(c2ccccc2)N1C(=O)OC	-0.3	0.1	-0.7	5.5	27.6*	4.7
COC(=O)N1C(=O)[C@](c2ccsc2)(C(C)C)N1C(=O)OC	-3.2	0.0	-1.3	-0.5	25.2	-4.8
CCOC(=O)NCCc1c(C)nc2c(c(C)nn2C(C)(C)C)c1C	6.0	1.9	-3.2	-3.8	3.7	2.4
COc1cccc(COc2nc3c(c(=O)n(C)c(=O)n3C)n2C)c1	35.6*	-0.2	0.9	-1.1	-6.5	4.0
O=C(CCN1C(=O)C2CC=CCC2C1=O)Nc1cc(C(F)(F)F)ccc1N1CCCC1 (centres undefined)	35.7*	0.7	0.9	-3.4	-2.0	1.5
COCCn1nnnc1C(c1ccc(C(F)(F)F)cc1)N1CCOCC1 (centres undefined)	2.5	-3.6	-4.2	10.5	-3.8	-0.3
CC(C)(C)c1n[nH]c(=S)n(/N=C/c2cccs2)c1=O	-0.2	-2.2	-0.4	-1.6	2.1	-4.8
CCn1c(SCC(=O)NNC(=S)Nc2ccc(C)cc2)nnc1-c1ccc(Cl)cc1	35.1*	-0.8	-7.0	2.3	-0.9	1.8
O=C(Oc1ccc(-c2cnc3ccccc3n2)cc1)c1cccc([N+](=O)[O-])c1	2.0	2.9	13.0	0.8	-1.5	6.6
COc1ccc(NC(=O)c2ccc([N+](=O)[O-])s2)c([N+](=O)[O-])c1	55.4*	-1.8	-1.3	2.7	1.4	-7.4
CCOc1ccc2c(c1)sc(N)[n+]2Cc1cc(C)cc2cccnc12	3.0	0.2	4.2	1.5	12.1	34.8*
CC(=O)Nc1ccc(S(=O)(=O)NCCSc2ccccn2)cc1	0.8	-2.1	4.4	-2.8	-3.4	1.8
COc1ccc([N+](=O)[O-])cc1N(CC(O)CN1C(=O)NC(C)(C)C1=O)S(=O)(=O)c1ccccc1 (centres undefined)	-0.5	1.8	1.2	3.0	1.4	1.1
CCN(c1ccccc1)S(=O)(=O)c1ccc(OC)c(NC(=O)CNCCc2ccccc2)c1	-7.8	-1.9	-2.7	-2.9	28.2*	2.8
CCN(CC)S(=O)(=O)c1ccc2[nH]c(=O)cc(C(=O)Nc3ccccc3N3CCOCC3)c2c1	.	-1.4	-1.5	.	7.2	-0.7
Cc1ccc(N2C(=O)c3ccccc3C2C(=O)c2ccc(O)cc2O)cc1 (centres undefined)	-0.6	-2.4	2.9	3.0	-1.2	3.4
COc1cccc(C(=O)Oc2ccc(/C=N/Nc3ccc(C(=O)O)cc3)cc2OC)c1	-0.5	-1.0	-1.6	14.1	31.7*	10.4
N#CCC(=O)Nc1ccc(C(=O)N2CCN(c3ccccn3)CC2)cc1	1.1	-3.3	-5.0	0.1	1.9	1.8
